Measured values as given in PubChem BioAssay (Tox21).
Records with an inconclusive call do not appear. Active and inactive are the calls of the source. The call rests on the fitted dose curve; in most records, active means well fitted cell-killing curve with a large enough effect in the repeat runs; inconclusive means weak or mixed curves, or effect the other way; inactive means flat fitted curve, though single readings scatter.

experiment: qHTS RealTime-Glo MT Cell Viability Assay in HEK293 cells - 40 hour (AID 1224874); conditions: RealTime-Glo luminescence; max response: active compounds read low; further: nearly all actives have a fitted effect of over 50% in size
From the text: U.S. Tox21 Program National Center for Advancing Translational Sciences [NCATS] NIH Chemical Genomics Center [NCGC] U.S. Environmental Protection Agency [EPA] National Institutes of Environmental Health Sciences [NIEHS] National Toxicology Program [NTP] U.S. Food and Drug Administration [FDA] Tox21 Assay Overview: Measure of cell viability is critical in the cell-base assay. Analysis of cell viability is necessary for the characterization of cell responses to cytotoxic drugs and environmental stress. A RealTime-Glo MT Cell Viability Assay to monitor cell viability in real time of continues cell culture during 40 hours of compound treatment was used to screen Tox21 10K library compounds in Hek293 cells. The RealTime-Glo MT Cell Viability Assay is a nonlytic, homogeneous, bioluminescent method to measure cell viability in real time using a simple, plate-based method. The assay involves adding NanoLuc luciferase and a cell-permeant prosubstrate to cells in culture. Viable cells reduce the proprietary prosubstrate to generate a substrate for NanoLuc luciferase. This substrate diffuses from cells into the surrounding culture medium, where it is rapidly used by the NanoLuc Enzyme to produce a luminescent signal. The signal correlates with the number of viable cells, making the assay well suited for cytotoxicity studies.
Tox21 Assay Protocol Summary: The mixture of Hek293 cell suspension and reagents were dispensed at 600cells/6 ul/well in 1536-well tissue culture treated black solid bottom plates using a Multidrop dispenser. After the assay plates were incubated at a 37 C/5% CO2 incubator for 5 hours, 23 nL of compounds dissolved in DMSO, positive and negative controls was transferred to the assay plate by a pintool work station. The plates were incubated at 37 C for 40 hours. The luminescence intensity were measured at 0h, 8h, 16h, 24h, 32h and 40h time points using ViewLux plate reader during compound treatment.
On the % scale 0 is the no-effect control and ±100 the full control effect; potency means the concentration at half of the fitted maximal effect.

Row | Structure (SMILES) | max response | Potency
1 | CCC(O)C(C)(C)C (stereo not given) | 2.07% (inactive) | –
2 | CC(C)CCC(=O)CCC(C)C | 1.42% (inactive) | –
3 | NS(=O)(=O)c1ccccc1OC(F)(F)F | 6.21% (inactive) | –
4 | O=C(O)C(=O)Nc1cccc(-c2nn[nH]n2)c1 | 0.908% (inactive) | –
5 | CCCCCCCCOC(C)=O | 7.81% (inactive) | –
6 | O=CO | -0.6% (inactive) | –
7 | CCNC(=O)/C=C/c1cccc(Br)c1 | 1.9% (inactive) | –
8 | CC(=O)c1ccc(OCC(=O)N2CCCCC2)cc1 | 1.3% (inactive) | –
9 | COc1ccc(N=Nc2cc(C)c(N=Nc3ccc(S(=O)(=O)O)cc3)cc2OC)cc1 | -2.91% (inactive) | –
10 | COc1cc(C=O)ccc1OC(=O)C(C)C | -2% (inactive) | –
11 | CC(C)CCCC(C)CC=O (stereo not given) | 0.176% (inactive) | –
12 | NCCc1ccn[nH]1 | 6.3% (inactive) | –
13 | O=C(O)c1ccccc1C(=O)OCc1ccccc1 | 3.76% (inactive) | –
14 | CNC(=O)C(c1ccccc1)c1ccccc1 | 0.511% (inactive) | –
15 | CCCCOC(=O)C(C)OC(=O)CCC (stereo not given) | 13% (inactive) | –
16 | CCCCOC(=O)C(=O)OCCCC | 0.934% (inactive) | –
17 | CCCCCCCCCCCCC | 7.99% (inactive) | –
18 | CCC(=O)c1ccc(O)cc1 | -7.06% (inactive) | –
19 | O=C(O)c1c(Cl)ccc(Cl)c1Cl | 5.49% (inactive) | –
20 | CCC1Nc2cc(Cl)c(S(N)(=O)=O)cc2S(=O)(=O)N1 (stereo not given) | -2.14% (inactive) | –

Row | Structure (SMILES) | max response | Potency
21 | CC(=O)Nc1ccc(C)cc1 | -5.67% (inactive) | –
22 | NC(=O)NC(=O)Cc1ccccc1 | 3.75% (inactive) | –
23 | O=c1[nH]c(=O)c2[nH]c(=O)[nH]c2[nH]1 | 10.6% (inactive) | –
24 | CC(C)(C)NCCO | 6.71% (inactive) | –
25 | O=C1CC[C@H](C(=O)N2CCCCC2)N1 | -2.81% (inactive) | –
26 | CCCCCC1CCCC(=O)O1 (stereo not given) | 7.32% (inactive) | –
27 | C[C@H](CCC(=O)NCC(=O)O)[C@H]1CC[C@H]2[C@@H]3[C@H](O)C[C@@H]4C[C@H](O)CC[C@]4(C)[C@H]3C[C@H](O)[C@]12C | – | 9.49 µM (active)
28 | CC1(N)CCC(C(C)(C)N)CC1 (stereo not given) | -1.45% (inactive) | –
29 | O=C(O)CCNC(=O)c1ccccc1 | -0.231% (inactive) | –
30 | Nc1ccc(S(=O)(=O)Nc2ccccn2)cc1 | -4.15% (inactive) | –
31 | C=COCCOCCOC=C | -1.05% (inactive) | –
32 | O=C1c2ccccc2-c2ccccc21 | 1.19% (inactive) | –
33 | C=CCOCC(O)CCl (stereo not given) | 0.946% (inactive) | –
34 | CCOC(=O)OCC/C(SC(=O)OCC)=C(\C)N(C=O)Cc1cnc(C)nc1N | 4.82% (inactive) | –
35 | O=S(=O)(O)CCO | -10.5% (inactive) | –
36 | CCN(Cc1cccc(S(=O)(=O)O)c1)c1ccccc1 | 0.413% (inactive) | –
37 | OC(CCN1CCCCC1)(c1ccccc1)c1ccccc1 | -16.7% (inactive) | –
38 | N#CCCOCCOCCC#N | 9.79% (inactive) | –
39 | COc1ccc(/C=N/NC(=O)c2ccncc2)cc1OC | -6.3% (inactive) | –
40 | Cc1ncc([N+](=O)[O-])n1CC(O)CCl (stereo not given) | 3.64% (inactive) | –
